# Reference: PubChem BioAssay
# “And” between values parts separate entries of the source, which are not always exact repeats. Equal values may be shown once. The source made the active and inactive calls. Unless noted, how the calls were made is not given here.
# What was measured:
# [1] = liver-stage malaria parasite growth inhibition, primary screen, cell-based, HepG2, luciferase luminescence, HepG2 viability (AID 624349; in the data active means parasite load remaining mostly below about 12%, no sharp cut-off; inactive means mostly above about 10%;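 further: 100% = mean of DMSO negative control wells on the same plate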); details: P. berghei liver stage in HepG2, luciferase luminescence, concentration not given here; parasite load remaining: stronger effect = lower value; viability: measured here: HepG2 viability without parasites
# [2] = Cy5 fluorescence interference with SSB-bound oligo, artefact control for HCV NS3 helicase inhibitor project, biochemical, NIH Clinical Collection, E. coli SSB (AID 743268)
# [3] = test system: Hepatitis C virus NS3 helicase; experiment: HCV NS3 helicase inhibitors, primary screen, biochemical, fluorescence polarization, NIH Clinical Collection (AID 743270); details: NS3 helicase binding to Cy5-dT15 DNA, stronger effect = higher value, concentration not given here
# [4] = target: Single-stranded DNA-binding protein (Escherichia coli (strain K12)) (UniProt P0AGE0); experiment: E. coli SSB displacement from DNA, counter-screen for HCV NS3 helicase inhibitor project, biochemical, fluorescence polarization, NIH Clinical Collection (AID 743271; in the data active means inhibition above about 28%); details: stronger effect = higher value, concentration not given here
# [5] = fluorescence interference in NS3h assay format, artefact control for HCV NS3 helicase inhibitor project, biochemical, NIH Clinical Collection (AID 743272); details: fluorescence interference counterscreen, stronger effect = lower value;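 further: HCV NS3 helicase with a Cy5 labelled single stranded DNA probe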
# [6] = test system: Neuropilin-2 / VEGF-C interaction (human); experiment: inhibitors of NRP2–VEGF-C binding, biochemical, microplate binding format, z-score (AID 743281); details: microplate NRP2/VEGF-C binding assay; stronger effect = lower value
# [7] = modulation of C. elegans fzo-1 (AID 1259413);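 further: fzo-1 mutant C. elegans worms in liquid wells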; details: C. elegans fzo-1 modulator screen, mean read-out; stronger effect = higher value
# [8] = sensitizers of A549 cells to miR-34 induction, primary screen, imaging, A549 dox-inducible miR-34, nuclei and caspase counts (AID 1347080;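 active means compounds whose cell count with miR-34 switched on is under 0.7 times the count with it off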); details: A549 miR-34 inducible, Hoechst nuclei count, 48 h
# [9] = viability rescue of complex I mutant cybrids, primary screen, cell-based, galactose medium, ATP luminescence (AID 1645843;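 active means z-score of at least 1.8 in each of two replicates, scored against plate mean and spread of sample wells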;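 further: positive z means more ATP and so rescue of galactose-driven cybrid death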); details: complex I mutant cybrid cells, 72 h, stronger effect = higher value
# [10] = survival rescue of mitochondrial mutant cells in low glucose, primary screen, MELAS cybrids, Rieske KO mouse fibroblasts, CellTiter-Glo (AID 1508586;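 active means mean z-score across replicates of 1.96 or higher in either the MELAS or the Rieske mutant cell line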;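 further: z relative to plate mean and SD of compound and empty wells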)
# [11] = stronger effect = lower value, cell number ratio, induced over uninduced
# [12] = measured here: relative caspase fold change +Dox/-Dox
# [13] = measured here: total cells with miR-34 induction, stronger effect = lower value
# [14] = measured here: total cells without miR-34 induction
# [15] = MELAS cybrid survival, CellTiter-Glo 48 h, stronger effect = higher value
# [16] = Rieske KO mouse fibroblast survival, CellTiter-Glo 72 h
Structure (SMILES),parasite load remaining [1],viability [1],fluorescence ratio [2],inhibition [3],inhibition [4],fluorescence ratio [5],z-score [6],mean signal [7],"fold change [8, 11]","fold change [8, 12]","cell count [8, 13]","cell count [8, 14]",z-score [9],outcome [6],"z-score [10, 15]","z-score [10, 16]"
CN1[C@@H](CC(=O)c2ccccc2)CCC[C@H]1C[C@H](O)c1ccccc1,59.5% (inactive) and 70.7% (inactive) and 71% (inactive),108% and 77.1% and 78.1%,1.03 (inactive),0.4% (inactive),-0.1% (inactive),1.03 (inactive),-0.358 (inactive),245 (inactive),1.06 (inactive) and 0.859 (inactive) and 0.83 (inactive),0.866 and 1.18 and 1.23,11200 and 9030 and 8370,10500 and 10100,-0.54 (inactive) and -0.495 (inactive),,,
CC[C@]1(O)CC2CN(CCc3c([nH]c4ccccc34)[C@@](C(=O)OC)(c3cc4c(cc3OC)N(C)[C@H]3[C@@](O)(C(N)=O)[C@H](O)[C@]5(CC)C=CCN6CC[C@]43[C@@H]65)C2)C1 (stereo partly specified),65.1% (inactive),135%,0.91 (inactive),-6.33% (inactive),1.18% (inactive),0.91 (inactive),,260 (inactive),,,,,,inactive,,
Nc1nc2ccc(Cl)cc2c2nc(-c3ccco3)nn12,21.2% (inactive),75.1%,0.95 (inactive),-2.77% (inactive),-6.26% (inactive),0.95 (inactive),0.671 (inactive),260 (inactive),1.05 (inactive) and 0.991 (inactive) and 1.02 (inactive),0.947 and 1.47 and 1,7130 and 7040 and 7980,6800 and 7110 and 7830,0.585 (inactive) and 0.89 (inactive) and -0.13 (inactive),,,
OC[C@H]1O[C@@H](n2cnc3c(NC4CCCC4)nc(Cl)nc32)[C@@H](O)C1O (stereo partly specified),65.4% (inactive),67.2%,0.94 (inactive),-2.84% (inactive),-1.97% (inactive),0.97 (inactive),-0.619 (inactive),256 (inactive),,,,,,,,
CC(=O)N1CCN(c2ccc(OC[C@H]3CO[C@](Cn4ccnc4)(c4ccc(Cl)cc4Cl)O3)cc2)CC1,,,0.93 (inactive),4.36% (inactive),13.8% (inactive),0.91 (inactive),0.168 (inactive),283 (inactive),,,,,-1.2 (inactive) and -0.985 (inactive) and -1.05 (inactive),,1.22 (inactive) and -0.0928 (inactive),0.853 and 1.14
CC(=O)S[C@@H]1CC2=CC(=O)CCC2(C)[C@H]2CCC3(C)[C@@H](CC[C@@]34CCC(=O)O4)[C@H]12 (stereo partly specified),,,,,,,,260 (inactive),,,,,,,,
CC(=O)SCC(Cc1ccccc1)C(=O)NCC(=O)OCc1ccccc1 (stereo unspecified),,,0.96 (inactive),3.56% (inactive),2.21% (inactive),0.86 (inactive),-0.263 (inactive),251 (inactive),,,,,0.9 (inactive) and 0.57 (inactive),,-0.406 (inactive) and 0.283 (inactive) and 0.224 (inactive),0.561 and 0.494 and -0.589
